Source: PubChem (National Center for Advancing Translational Sciences (NCATS))
This is a sample that favours compounds with a hit; in the whole collection about 17% have one here.
DT40 TDP1 no CPT = qHTS for Inhibitors of human tyrosyl-DNA phosphodiesterase 1 (TDP1): qHTS in cells in absence of CPT; 420,000 tested, 15% active; AID 686978, 2013; Potency, µM (series often up to 46.2 µM), for the others: at the top dose activity change, negative = growth inhibition, hits mostly inhibitors; DT40 Tdp1-/- hTDP1 cells, no CPT, ATP luminescence, 48 h; also: % is scaled to controls: 0 for no effect and ±100 for the full control effect; nearly all actives have a fitted effect of over 55% in size
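A cellular qHTS used chicken DT40 cells lacking endogenous Tdp1 but carrying stably transfected human TDP1. Compounds were applied without camptothecin, and cell growth kinetics were judged by ATP-dependent luminescence after ≥48 hr.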
S2 tox = reduces viability in counter-screen for ATXN expression inhibitors. S2 cells (HEK-293 line with an ATXN2-luciferase reporter) viability, CellTiter-Fluor protease fluorescence, 24 h. Potency, µM (series often up to 56.7 µM), hits mostly cytotoxic. 400,000 tested, 0.49% active; also: nearly all actives have a fitted effect of over 40% in size
HepG2 viability = counter-screen for TGF-b inhibitors: cytotoxicity in HepG2 cells; HepG2 CAGA-GFP viability, ATP luminescence, 18 h; Potency, µM (top dose mostly 46.1 µM), without a hit: top-dose activity change, negative = cytotoxicity, actives largely listed as cytotoxic; 410,000 tested, 0.76% active
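CellTiter-Glo luminescence gave cytotoxicity after 18 hours at 37 degrees C. The cells were HepG2 CAGA-GFP in 1% FBS DMEM, stimulated with 500 pg/mL TGF-beta after compound addition. %Activity was normalised to no-cell wells (complete cell-killing) and DMSO (no toxicity), and curves were fitted and classified.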
ATXN2 expr inh = ATXN2 expression inhibition | Potency, µM (doses to about 57 µM), for inactives: at the highest dose activity change, negative = inhibition, most hits filed as inhibitors | 360,000 tested, 0.72% active | HEK-293 ATXN2-luciferase reporter, luminescence, 24 h; also: % is scaled to controls: 0 for no effect and ±100 for the full control effect; nearly all actives have a fitted effect of over 55% in size
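ATXN2-luciferase reporter cells (luciferase flanked by upstream and downstream ATXN2 gene portions) were treated 24 h at 37 °C with compounds at up to 57 uM. SteadyGlo luminescence gave expression; GF-AFC fluorescence gave viability.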
TGFb SMAD3 inh = inhibitors of TGF-b signaling; HepG2 CAGA-GFP TGF-b/SMAD3 reporter, GFP fluorescence, 18 h; TGF-beta stimulated, 500 pg/mL final; Potency, µM (top dose mostly 46.1 µM), for inactives: top-dose activity, negative = inhibition, hits mostly inhibitors; 410,000 tested, 1.2% active; AID 588855; also: % is scaled to controls: 0 for no effect and ±100 for the full control effect; nearly all actives have a fitted effect of over 65% in size
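Using HEPG2 CAGA-GFP reporter cells at 1000 cells/well, we pinned test compounds, stimulated with recombinant TGF-beta (500 pg/mL final) and measured total well GFP after 18 h.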
DT40 TDP1 CPT = growth inhibition of DT40 Tdp1-/-;hTDP1 cells with camptothecin (screen for TDP1 inhibitors). chicken DT40 Tdp1-/-;hTDP1 cells + 20 nM CPT, ATP luminescence, 48 h. Potency, µM (doses to about 46.2 µM), inactives show at the top dose activity change, negative = growth inhibition, actives largely listed as inhibitors. 420,000 tested, 12% active; also: % is scaled to controls: 0 for no effect and ±100 for the full control effect; nearly all actives have a fitted effect of over 55% in size
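Chicken DT40 Tdp1-/- cells complemented with human TDP1, 400 cells/well, exposed to compounds plus 20 nM camptothecin for at least 48 h at 37 C; viability read as ATP content by CellTiter-Glo luminescence.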
* hit, by the source's call; [ ] = remark or other dose. Calls follow the shape of the dose curve; as a rule, active = well fitted curve in the direction sought with a large enough effect; inconclusive = small, poorly fitted or top-dose-only effect, or another doubt; inactive = no such curve, though single readings can be large; an effect the other way counts as inactive or inconclusive. Potency is read from the fitted curve at half-maximal effect.

Results for CCOC(=O)c1ccc(NC(=O)C2=C(C)Nc3nc(SCc4ccc(Cl)cc4)nn3C2c2ccc(C)cc2)cc1 (centres undefined) ?
DT40 TDP1 no CPT: -3%; S2 tox: inactive; HepG2 viability: -3%; ATXN2 expr inh: 7%; TGFb SMAD3 inh: -1%; DT40 TDP1 CPT: -15%

Results for COc1cc(NS(=O)(=O)c2ccc(NC(=O)c3ccccc3C(=O)O)cc2)nc(OC)n1 ?
DT40 TDP1 no CPT: 5%; S2 tox: inactive; HepG2 viability: 4%; ATXN2 expr inh: 3%; TGFb SMAD3 inh: 16%; DT40 TDP1 CPT: 10%

What do the screens show for `O=C(CCS(=O)(=O)c1ccc(F)cc1)Nc1nc(-c2ccncc2)cs1`?
DT40 TDP1 no CPT: 9.2µM*; HepG2 viability: -42%; TGFb SMAD3 inh: inconclusive; DT40 TDP1 CPT: 13µM*

What do the screens show for `CC1CCc2c(N3CCC(O)CC3)c(F)cc3c(=O)c(C(=O)O)cn1c23` (centres undefined)?
DT40 TDP1 no CPT: inconclusive; S2 tox: inactive; HepG2 viability: 14%; ATXN2 expr inh: -6%; TGFb SMAD3 inh: 26%; DT40 TDP1 CPT: inconclusive

How did COc1cc(/C=C/C(=O)c2ccc(NS(=O)(=O)c3ccc(C)cc3)cc2)cc(OC)c1O do in these assays?
DT40 TDP1 no CPT: inconclusive; S2 tox: inconclusive; HepG2 viability: 5%; ATXN2 expr inh: inconclusive; TGFb SMAD3 inh: inconclusive; DT40 TDP1 CPT: inconclusive

How did CCc1ccc(NC(=O)CSc2nc3n[nH]c(C)c3c(=N)n2-c2ccc(C)cc2)cc1 do in these assays?
DT40 TDP1 no CPT: 3.7µM*; HepG2 viability: -50%; TGFb SMAD3 inh: 0%; DT40 TDP1 CPT: 6.5µM*

What do the screens show for `COc1ccc(CCNC(=O)c2ccc(Nc3nc4ccccc4n4nnnc34)cc2)cc1OC`?
DT40 TDP1 no CPT: inconclusive; S2 tox: inconclusive; HepG2 viability: -31%; ATXN2 expr inh: inconclusive; TGFb SMAD3 inh: 0%; DT40 TDP1 CPT: -27%

Results for Clc1cccc(CNc2cc(-c3ccccc3)nc3nncn23)c1 ?
DT40 TDP1 no CPT: 15µM*; HepG2 viability: -65%; TGFb SMAD3 inh: inconclusive; DT40 TDP1 CPT: 15µM*

How did O=C(Nc1ccc(OC(F)(F)F)cc1)c1sccc1NCc1ccnc2ccccc12 do in these assays?
ATXN2 expr inh: 78%

Results for COc1ccc(NC(=O)c2cnn(-c3ccccc3)c2C)cc1OC ?
DT40 TDP1 no CPT: inconclusive; S2 tox: inactive; HepG2 viability: -15%; ATXN2 expr inh: 13%; TGFb SMAD3 inh: -1%; DT40 TDP1 CPT: -19%

How did CCOC(=O)c1cc(-c2ccc(OC)cc2)n(CCC(=O)NCCc2ccc(OCC)c(OCC)c2)c1C do in these assays?
DT40 TDP1 no CPT: inconclusive; HepG2 viability: -13%; TGFb SMAD3 inh: -33%; DT40 TDP1 CPT: inconclusive

How did FC(F)(F)c1nc2ccccc2c2nc3ccccc3n12 do in these assays?
DT40 TDP1 no CPT: -7%; S2 tox: inactive; HepG2 viability: 6%; ATXN2 expr inh: -11%[11.3 µM]; TGFb SMAD3 inh: 4%; DT40 TDP1 CPT: 1%

What do the screens show for `COc1ccc(Nc2c3c(nc4ccc(NC(=O)/C=C/c5cc(OC)c(OC)c(OC)c5)cc24)CCCC3)cc1OC`?
DT40 TDP1 no CPT: 1.8µM*; HepG2 viability: 2.8µM*; TGFb SMAD3 inh: 3.2µM*; DT40 TDP1 CPT: 1µM*

How did Nc1c(C(=O)N/N=C/c2ccccc2Cl)oc2nc(-c3ccccc3)cc(-c3ccco3)c12 do in these assays?
DT40 TDP1 no CPT: 21µM*; HepG2 viability: -26%; ATXN2 expr inh: -38%; TGFb SMAD3 inh: -26%; DT40 TDP1 CPT: inconclusive

What do the screens show for `COc1ccc(C(=O)/C(=C/O)N=Nc2ccc(F)cc2)cc1`?
DT40 TDP1 no CPT: inconclusive; S2 tox: 22µM*; HepG2 viability: -38%; ATXN2 expr inh: inconclusive; TGFb SMAD3 inh: inconclusive; DT40 TDP1 CPT: inconclusive

Results for Cc1cc(-c2ccccc2)nc(N/N=C/c2ccc(O)cc2O)n1 ?
DT40 TDP1 no CPT: 18µM*; S2 tox: inconclusive; HepG2 viability: -26%; ATXN2 expr inh: inconclusive; TGFb SMAD3 inh: inconclusive; DT40 TDP1 CPT: inconclusive

What do the screens show for `CCCCN(CC)CCCNC(=O)Cn1nc(CC)n2c(cc3sccc32)c1=O`?
DT40 TDP1 no CPT: inconclusive; HepG2 viability: -12%; TGFb SMAD3 inh: -1%; DT40 TDP1 CPT: -15%

Results for COc1ccc2c(c1)c(C(=O)N/N=C/c1ccc(O)c(O)c1)c(C)n2C ?
DT40 TDP1 no CPT: 26µM*; S2 tox: inactive; HepG2 viability: -6%; ATXN2 expr inh: -13%; TGFb SMAD3 inh: 0%; DT40 TDP1 CPT: inconclusive

How did CC(=O)N1CCN(C(=O)CN2C(=O)NC(C)(c3ccc4ccccc4c3)C2=O)CC1 (centres undefined) do in these assays?
DT40 TDP1 no CPT: inconclusive; S2 tox: inactive; HepG2 viability: -17%; ATXN2 expr inh: -12%; TGFb SMAD3 inh: 3%; DT40 TDP1 CPT: -17%

Results for Cc1nn(-c2ccccc2)c(N2CCCC2)c1/C=N/NC(=O)c1cc(-c2cccs2)nc2ccccc12 ?
DT40 TDP1 no CPT: 15µM*; S2 tox: inactive; HepG2 viability: 8%; ATXN2 expr inh: 5%; TGFb SMAD3 inh: -6%; DT40 TDP1 CPT: inconclusive

Results for COc1ccccc1NC(=O)c1cc(N)cc(C(=O)Nc2ccccc2OC)c1 ?
DT40 TDP1 no CPT: inconclusive; S2 tox: inactive; HepG2 viability: -16%; ATXN2 expr inh: -17%; TGFb SMAD3 inh: 0%; DT40 TDP1 CPT: 23µM*

What do the screens show for `CCOC(=O)N/N=C/c1ccc(OCCSc2ccc(Cl)cc2)c(OC)c1`?
DT40 TDP1 no CPT: 26µM*; S2 tox: inactive; HepG2 viability: -5%; ATXN2 expr inh: 11%; TGFb SMAD3 inh: -18%; DT40 TDP1 CPT: 15µM*

Results for CCN1CCN(S(=O)(=O)c2ccc(Cl)c(C(=O)NCc3nc4ccccc4[nH]3)c2)CC1 ?
DT40 TDP1 no CPT: inconclusive; S2 tox: inactive; HepG2 viability: -3%; ATXN2 expr inh: -23%; TGFb SMAD3 inh: -16%; DT40 TDP1 CPT: inconclusive

What do the screens show for `Cc1cccc(OCc2nnc(SCC(=O)N(C)C3CCCCC3)o2)c1`?
DT40 TDP1 no CPT: inconclusive; S2 tox: inactive; HepG2 viability: -5%; ATXN2 expr inh: 5%; TGFb SMAD3 inh: -11%; DT40 TDP1 CPT: 18µM*

Results for COc1ccc(OCCN2CCC(C(=O)NC(c3ccc(C)cc3)c3ccccn3)CC2)cc1 (centres undefined) ?
DT40 TDP1 no CPT: -15%; S2 tox: inactive; HepG2 viability: -33%; ATXN2 expr inh: 4%; TGFb SMAD3 inh: -2%; DT40 TDP1 CPT: -28%
